{
  "source": "PubChem BioAssay",
  "note": "Active and inactive are the calls of the source. No rule for the calls is given here.",
  "data": [
    {"molecular_target": "Pantothenate synthetase (Mycobacterium tuberculosis (strain ATCC 25618 / H37Rv)) (UniProt P9WIL5)", "sequence (P9WIL5 whole entry, looked up)": "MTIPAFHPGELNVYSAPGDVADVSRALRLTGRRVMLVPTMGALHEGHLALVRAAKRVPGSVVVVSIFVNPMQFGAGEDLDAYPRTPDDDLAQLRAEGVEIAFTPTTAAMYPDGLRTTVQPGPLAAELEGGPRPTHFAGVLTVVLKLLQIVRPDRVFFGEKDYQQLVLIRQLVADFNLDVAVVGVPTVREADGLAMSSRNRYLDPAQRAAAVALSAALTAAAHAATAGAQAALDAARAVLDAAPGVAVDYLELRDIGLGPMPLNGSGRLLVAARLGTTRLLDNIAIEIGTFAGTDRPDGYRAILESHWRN", "experiment": "Recombinant Mtb pantothenate synthetase (PanC) inhibitors, coupled enzyme, confirmatory (AID 375);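 also: 0% = full reaction with vehicle and 100% = no enzyme background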", "conditions": "coupled enzyme assay; at 10 µM, stronger effect = higher value", "values": [
      {"smiles": "Cc1ccc(OCC(O)CN2C(=O)NC(C)(C)C2=O)cc1C", "note": "(stereo not given)", "inhibition": "2% (inactive)"},
      {"smiles": "COc1ccc(OC)c(C2C(C(=O)Nc3ccc(F)cc3)=C(C)Nc3nc(CCCO)nn32)c1", "note": "(stereo not given)", "inhibition": "5% (inactive)"},
      {"smiles": "O=C(NCCN1CCOCC1)NC1(C(F)(F)F)Oc2ccc(Cl)cc2O1", "note": "(stereo not given)", "inhibition": "0% (inactive)"},
      {"smiles": "COc1ccc(N(CC(=O)O)S(=O)(=O)c2ccc(OC)c(OC)c2)cc1", "inhibition": "5% (inactive)"},
      {"smiles": "CN(C)CCOC(=O)C(c1ccccc1)C1(O)CCCC1", "note": "(stereo not given)", "inhibition": "5% (inactive)"},
      {"smiles": "COc1ccccc1N1CCN(C(=O)c2c(-c3c(Cl)cccc3Cl)noc2C)CC1", "inhibition": "0% (inactive)"},
      {"smiles": "Cc1ccccc1Cn1ccc(NC(=O)c2onc(C)c2Cl)n1", "inhibition": "0% (inactive)"},
      {"smiles": "O=C(NCc1ccccn1)c1cccs1", "inhibition": "0% (inactive)"},
      {"smiles": "Cc1cccc(OCCCC(=O)O)c1", "inhibition": "3% (inactive)"},
      {"smiles": "CCCCN(Cc1cc2cc(OC)ccc2[nH]c1=O)C(=O)COc1ccccc1", "inhibition": "2% (inactive)"},
      {"smiles": "O=C(Nc1nc(-c2ccccc2)cs1)C1CCCCN1S(=O)(=O)c1ccccc1", "note": "(stereo not given)", "inhibition": "1% (inactive)"},
      {"smiles": "CCN(C(=O)c1cn(C)c(=O)c2cc(OC)c(OC)cc12)c1ccccc1C", "inhibition": "6% (inactive)"},
      {"smiles": "CC1=C(C(=O)OCc2ccccc2)C(c2ccco2)n2ncnc2N1", "note": "(stereo not given)", "inhibition": "0% (inactive)"},
      {"smiles": "CC(C)(C)NC(=O)CN(C(=O)C1CSC(=O)C1)c1ccc2c(c1)OCCO2", "note": "(stereo not given)", "inhibition": "0% (inactive)"},
      {"smiles": "CCN(CC)S(=O)(=O)c1cccc2c(N(C)C)cccc12", "inhibition": "0% (inactive)"},
      {"smiles": "O=C(Nc1ccccc1C(=O)N1CCOCC1)C1CCC(=O)N1C1CCCC1", "note": "(stereo not given)", "inhibition": "1% (inactive)"},
      {"smiles": "CC(n1cnnn1)C12CC3CC(CC(C3)C1)C2", "note": "(stereo not given)", "inhibition": "8% (inactive)"},
      {"smiles": "CC(=O)Oc1cccc2c1C(=O)c1c(OC(C)=O)cc(C(=O)O)cc1C2=O", "inhibition": "2% (inactive)"},
      {"smiles": "CN(C)c1ccc(C(=O)OCC(=O)NC2CCCCC2)cc1", "inhibition": "0% (inactive)"},
      {"smiles": "CC(=O)OCC(=O)[C@@]1(O)CC[C@H]2[C@@H]3CCC4=CC(=O)C=C[C@]4(C)[C@H]3[C@@H](O)C[C@@]21C", "inhibition": "0% (inactive)"},
      {"smiles": "Cc1nc(-c2coc3cc(OCC(=O)O)ccc3c2=O)cs1", "inhibition": "0% (inactive)"},
      {"smiles": "CCOc1ccc(-c2noc(-c3ccncc3)n2)cc1OCC", "inhibition": "4% (inactive)"},
      {"smiles": "Cc1ccc(NCc2nnc(SCC(=O)NCc3ccco3)n2CC2CCCO2)cc1Cl", "note": "(stereo not given)", "inhibition": "3% (inactive)"},
      {"smiles": "N#CCCCCn1c(-c2cncs2)nc2ccccc21", "inhibition": "0% (inactive)"},
      {"smiles": "O=c1c2cc(N3CCOCC3)ccc2[nH]c(=S)n1CCCN1CCCCC1", "inhibition": "1% (inactive)"},
      {"smiles": "CCN(c1ccc(OC)cc1)S(=O)(=O)c1ccc2c(c1)CCN2C(=O)CCC(=O)O", "inhibition": "0% (inactive)"},
      {"smiles": "CCc1nnc(SCC(=O)NC2CCCCC2)nc1CC", "inhibition": "1% (inactive)"},
      {"smiles": "CCOc1nc(-c2ccncc2)nc2ccccc12", "inhibition": "0% (inactive)"},
      {"smiles": "CCn1cc(C(C)NC(=O)COc2ccc(Cl)cc2C)c(C)n1", "note": "(stereo not given)", "inhibition": "0% (inactive)"},
      {"smiles": "COCCN1C(=O)C(=O)/C(=C(/O)c2ccc(OC(C)C)cc2)C1c1cccnc1", "note": "(stereo not given)", "inhibition": "0% (inactive)"},
      {"smiles": "Cc1nc2sc(C#N)c(N)c2c2c1CCCC2", "inhibition": "2% (inactive)"},
      {"smiles": "CC1(C)CC(=O)C(C=NCc2ccc3c(c2)OCO3)=C(O)C1", "inhibition": "5% (inactive)"},
      {"smiles": "CCOC(=O)c1ccc(NC(=O)CCc2c(C)nc3ncnn3c2C)cc1", "inhibition": "1% (inactive)"},
      {"smiles": "Cc1ccc2nc(C3CCN(CC(=O)N4CCCCCC4)CC3)[nH]c2c1", "inhibition": "0% (inactive)"},
      {"smiles": "COc1cc(NC(=O)c2nccnc2C(=O)O)cc(OC)c1", "inhibition": "5% (inactive)"},
      {"smiles": "CCn1c(=S)sc2nc(C)sc21", "inhibition": "1% (inactive)"},
      {"smiles": "COc1cccc(OC)c1C(=O)n1nc(C)cc1C", "inhibition": "6% (inactive)"},
      {"smiles": "COc1nc(C)ccc1-c1noc(-c2ccncc2)n1", "inhibition": "2% (inactive)"},
      {"smiles": "CC(=O)c1cccc(NC(=O)N2C3CCC2CC(O)(c2cccnc2)C3)c1", "note": "(stereo not given)", "inhibition": "0% (inactive)"},
      {"smiles": "COC(=O)C1=C(C)OC(N)=C(C#N)C1c1ccccc1", "note": "(stereo not given)", "inhibition": "0% (inactive)"}
    ]}
  ]
}
